High-throughput results deposited in PubChem by National Center for Advancing Translational Sciences (NCATS).
In the library only some 3.7% were active in any assay of this set; here they are far more common.
TGFb SMAD3 inh: inhibitors of TGF-b signaling; HepG2 CAGA-GFP TGF-b/SMAD3 reporter, GFP fluorescence, 18 h; TGF-beta stimulated, 500 pg/mL final; Potency, µM (highest dose often 46.1 µM), inactives show top-dose activity, negative = inhibition, hits mostly inhibitors; 410,000 compounds, 1.2% hits; AID 588855; further: on the % scale 0 is the no-effect control and ±100 the full control effect; nearly all actives have a fitted effect of over 65% in size
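Using HEPG2 CAGA-GFP reporter cells at 1000 cells/well, we pinned test compounds, stimulated with recombinant TGF-beta (500 pg/mL final) and measured total well GFP after 18 h.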
ATXN viability: cell viability loss in ATXN counter-screen; S2 cells (HEK-293 line with an ATXN2-luciferase reporter) viability, CellTiter-Fluor protease fluorescence, 24 h; Potency, µM (series often up to 56.7 µM), most hits filed as cytotoxic; 400,000 compounds, 0.49% hits; further: nearly all actives have a fitted effect of over 40% in size
GLP1R ag: agonists of human GLP-1 receptor; P43220; HEK293 GLP-1R CRE-luciferase, luminescence, 4-6 h; cells express a hypersensitive GLP-1R form; Potency, µM (highest dose often 45.6 µM), without a hit: top-dose activation, usual class: activators; 380,000 compounds, 0.007% hits; AID 624172; further: % of control where 0% means no effect
Target sequence (P43220 whole entry, looked up): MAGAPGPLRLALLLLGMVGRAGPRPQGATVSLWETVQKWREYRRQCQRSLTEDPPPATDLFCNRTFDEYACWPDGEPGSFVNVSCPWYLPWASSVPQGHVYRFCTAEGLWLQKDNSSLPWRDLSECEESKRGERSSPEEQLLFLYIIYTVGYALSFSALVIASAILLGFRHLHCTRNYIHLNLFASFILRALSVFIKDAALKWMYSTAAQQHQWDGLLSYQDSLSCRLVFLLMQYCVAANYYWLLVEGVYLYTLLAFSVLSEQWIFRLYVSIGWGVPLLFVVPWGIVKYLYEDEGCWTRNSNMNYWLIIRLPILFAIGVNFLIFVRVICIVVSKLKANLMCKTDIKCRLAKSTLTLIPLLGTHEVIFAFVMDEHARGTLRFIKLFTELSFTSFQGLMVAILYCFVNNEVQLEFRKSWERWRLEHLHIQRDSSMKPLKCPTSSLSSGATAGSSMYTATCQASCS
ATXN2 expr inh: ATXN2 expression inhibition; HEK-293 ATXN2-luciferase reporter, luminescence, 24 h; Potency, µM (series often up to 57 µM), inactives show at the top dose activity change, negative = inhibition, hits mostly inhibitors; 360,000 compounds, 0.72% hits; further: on the % scale 0 is the no-effect control and ±100 the full control effect; nearly all actives have a fitted effect of over 55% in size
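qHTS (up to 57 uM final) was run with 24 h compound exposure of reporter cells at 37 °C. Each well was multiplexed: SteadyGlo luminescence measured ATXN2-luciferase expression after a fluorogenic Gly-Phe-AFC viability readout (25 uM final).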
HepG2 viability: kills HepG2 cells in TGF-b inhibitor counter-screen. HepG2 CAGA-GFP viability, ATP luminescence, 18 h. 410,000 compounds, 0.76% hits. Potency, µM (titrated, usually from 46.1 µM), for the others: at the top dose activity change, negative = cytotoxicity, hits mostly cytotoxic
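CellTiter-Glo luminescence gave cytotoxicity after 18 hours at 37 degrees C. The cells were HepG2 CAGA-GFP in 1% FBS DMEM, stimulated with 500 pg/mL TGF-beta after compound addition. %Activity was normalised to no-cell wells (complete cell-killing) and DMSO (no toxicity), and curves were fitted and classified.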
GLP1R inv ag: inverse agonists of human GLP-1 receptor. P43220. HEK293 GLP-1R CRE-luciferase, luminescence, 24 h; GLP-1R form is constitutively active. Potency, µM (highest dose often 38.3 µM), without a hit: at the top dose activity change, negative = inhibition, actives largely listed as inhibitors. 410,000 compounds, 1.6% hits; further: on the % scale 0 is the no-effect control and ±100 the full control effect; nearly all actives have a fitted effect of over 55% in size
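Inverse agonists were sought by their lowering of basal cAMP reporter luciferase output in HEK293 cells stably carrying constitutively active human GLP-1R, after 24 h compound treatment.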
Numbers without * were called inactive; i = inactive; ? = inconclusive; . = not tested or not shown; [ ] = remark or other dose. The call rests on the fitted dose curve; in most records, active means well fitted curve in the direction sought with a large enough effect; inconclusive means small, poorly fitted or top-dose-only effect, or another doubt; inactive means no such curve, though single readings can be large; an effect the other way counts as inactive or inconclusive. Potency means the concentration at half of the fitted maximal effect.

SMILES	TGFb SMAD3 inh	ATXN viability	GLP1R ag	ATXN2 expr inh	HepG2 viability	GLP1R inv ag
COc1ccc(F)cc1S(=O)(=O)NCCc1csc2nc(-c3cccc(C)c3)nn12	?	.	.	.	-13%	-15%
Cc1cc(N/N=C/c2ccc(F)cc2)nc(NCc2ccccc2)n1	-5%	i	5%	37%	-53%	?
CCCCCC=CCC=CCCCCCCCC(=O)OCC	.	i	3%	-5%	.	.
CC(C(=O)Nc1ccccc1-c1ccccc1)N1CCCCC1 (stereo not drawn)	-2%	?	0%	-4%	5%	10µM*
Cn1c(CNC(=O)CSc2nc(-c3ccccc3F)nc3cc(=O)[nH]n23)nc2ccccc21	1%	i	.	4%	2%	1%
CCn1c(CNc2ccc(Cl)cc2)nnc1SCc1ccccc1	-3%	i	-13%	-16%	-20%	11µM*
COc1cccc(N2CCN(C(=O)C3CCCN(c4ncnc5c4nc4n5CCCCC4)C3)CC2)c1 (stereo not drawn)	-7%	i	10%	-22%	-4%	4.5µM*
CCCc1cc(=O)[nH]c(SCC(=O)NC(=O)OCC)n1	0%	i	-8%	-3%	-3%	53%
CC[C@@H]1O[C@]2(C=C[C@@H]1C)C[C@H]1C[C@H](CC=C(C)[C@@H](O[C@@H]3C[C@H](OC)[C@H](O[C@@H]4C[C@H](OC)[C@H](O)[C@H](C)O4)[C@H](C)O3)[C@@H](C)C=CC=C3CO[C@@H]4[C@@H](O)C(C)=C[C@@H](C(=O)O1)[C@]34O)O2	.	16µM*	.	.	.	.
CC1CCCN(c2ncnc3c2cnn3-c2ccc(F)cc2)C1 (stereo not drawn)	17%	i	.	-36%	-26%	8.9µM*
CN(C)CCCCCCNc1nccc(N2CCN(C)CC2)n1	3%	.	.	.	-38%	.
COc1ccc2nc(N(CCN(C)C)C(=O)/C=C/c3cccs3)sc2c1	?	?	3%	.	-90%	?
Cc1ccc(C(=O)CN2C(=O)c3ccccc3S2(=O)=O)cc1	2%	i	-5%	1µM*	-22%	?
Cn1c2ccccc2c2c3c(c4c5ccccc5n(CCC#N)c4c21)CNC3=O	.	.	.	6.9µM*	.	.
O=C1N[C@@H](c2ccccc2)COC(=O)[C@H](Cc2ccc(F)cc2)CC/C=C/C[C@@H]1CC(=O)N(CCO)Cc1ccccc1	?	10µM*	2%	?	-16%	?
COC(=O)c1ccc2nc(C3CCCCC3)c(Cc3ccccc3)n2c1	?	?	-4%	-15%	-49%	?
Cc1ccc(/C=C2/Sc3ccccc3N(CC(=O)NCC3CCCO3)C2=O)cc1 (stereo not drawn)	0%	?	9%	-20%	-12%	?
CCOc1ccc(NC(=O)c2cn(-c3ccc(OCC)cc3)c(=O)c3cc(OC)c(OC)cc23)cc1	0%	i	-7%	-1%	0%	6%
Cc1cc(C)c(C#N)c(SCCS(=O)(=O)c2ccc(Cl)cc2)n1	2%	i	18%	-27%	9%	-9%
CC1(Cc2ccc(C(F)(F)F)o2)C(=O)Nc2ccc(-c3cccc(C(F)(F)F)c3)cc21 (stereo not drawn)	14µM*	i	-8%	?	18µM*	10µM*
Cn1c(-c2ccc(F)cc2)cnc1NCc1cc2c(cc1[N+](=O)[O-])OCO2	1%	?	-1%	-13%	9%	?
COc1ccc(NC(=O)c2cccc3c(-c4cnn(C)c4)coc23)cc1	19%	i	6%	-17%	-20%	-33%
CN1CCCN(C(=O)/C=C/c2ccc(Cl)cc2Cl)CC1	-1%	.	-7%	.	-20%	7.9µM*
COc1c[nH]n(C2CCCCC2)c(=O)c1=O	-19%	22µM*	3%	0%	12%	-2%
